Screening data deposited in PubChem by National Center for Advancing Translational Sciences (NCATS).
The list is not random: actives were taken first. Their share in the collection is about 19%.
SARS PLP yeast: qHTS of Yeast-based Assay for SARS-CoV PLP; S. cerevisiae expressing SARS-CoV PLpro, growth rescue; Potency, µM (series often up to 32.9 µM), for inactives: at the top dose activity, positive = growth rescue, most hits filed as activators; hit rate 0.19% among 330,000; AID 485353, 2010; calls by dose curve; further: potency means the concentration at half of the fitted maximal effect; 0% is about no effect; nearly all actives have a fitted effect of over 55% in size
CHX counter: Cycloheximide Counterscreen for Small Molecule Inhibitors of Shiga Toxin; cell reporter, cycloheximide protein synthesis inhibition counterscreen; max response, %; hit rate 12% among 300,000; in the data active means max response mostly above about 13%, no sharp cut-off; inactive means mostly below about 14%; further: read at 38.3 µM for the half of the compounds with a filed dose; 0% is about no effect
AMA1 RON2 block: qHTS for Inhibitors of AMA1-RON; Towards Development of Antimalarial Drug Lead: Primary Screen. AlphaScreen AMA1-biotinylated RON2 peptide binding. Potency, µM (doses to about 58.2 µM), inactives show at the top dose activity change, negative = inhibition, hits mostly inhibitors. hit rate 0.2% among 360,000;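 further: potency means the concentration at half of the fitted maximal effect; 0% = vehicle wells and -100% = peptide control; nearly all actives have a fitted effect of over 45% in size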
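AMA1 (3D7) with his tag at 25 nM final met compounds first, then biotinylated RON2 peptide at 25 nM; detection used donor plus acceptor beads, 10 µg/mL apiece, read by AlphaScreen after 30 min at room temperature.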
Shiga toxin inh: A qHTS for Small Molecule Inhibitors of Shiga Toxin | Vero cells, Shiga toxin protein synthesis inhibition reporter | inhibition, % at 38.7 µM | hit rate 9.2% among 290,000 | AID 2315, 2010; in the data active means inhibition mostly above about 28%, no sharp cut-off; inactive means mostly below about 43%; further: 0% is about no effect
Pf growth 96h: Primary qHTS for delayed death inhibitors of the malarial parasite plastid, 96 hour incubation; Potency, µM (series often up to 28.7 µM), inactives show at the top dose activity change, negative = inhibition, actives largely listed as inhibitors; P. falciparum luciferase reporter growth, 96 h; hit rate 6.9% among 320,000; further: potency means the concentration at half of the fitted maximal effect; on the % scale 0 is the no-effect control and ±100 the full control effect
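Delayed-death screen, second-generation endpoint: infected erythrocytes, 2% hematocrit, 0.05% parasitemia final; 96 hours at 37 C, 5% CO2; luciferase detection reagent; luminescence decrease equals reduced growth.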
Pf growth 48h: Primary qHTS for delayed death inhibitors of the malarial parasite plastid, 48 hour incubation. Potency, µM (titrated, usually from 28.7 µM), inactives show at the highest dose activity change, negative = inhibition, hits mostly inhibitors. P. falciparum luciferase growth in erythrocytes, 48 h. hit rate 5.9% among 310,000; further: potency means the concentration at half of the fitted maximal effect; on the % scale 0 is the no-effect control and ±100 the full control effect
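Erythrocytes infected with P. falciparum carrying an integrated firefly luciferase reporter (2% hematocrit, 0.1% parasitemia final) were exposed to compounds in RPMI 1640 with 0.5% Albumax at 37 C, 5% CO2. Growth inhibition was scored as reduced luminescence.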
Starred values were filed as active, the others as inactive; ? = inconclusive; nt = no result shown; [ ] = remark or other dose. Unless noted, the call rests on the fitted dose curve; in most records, active means well fitted curve in the direction sought with a large enough effect; inconclusive means small, poorly fitted or top-dose-only effect, or another doubt; inactive means no such curve, though single readings can be large; an effect the other way counts as inactive or inconclusive.

SMILES	SARS PLP yeast	CHX counter	AMA1 RON2 block	Shiga toxin inh	Pf growth 96h	Pf growth 48h
CCc1ccc(NC(=O)[C@@H](NC(=O)[C@@H]2Cc3ccccc3CN2)C(C)CC)cc1 (stereo partly drawn)	-5%	16*	10%	20	?	7.4µM*
COc1cc(/C=N/NC(=S)NC2CC3CC2C2C=CCC32)ccc1O (stereo not drawn)	-4%	34*	24%	89	?	8.3µM*
CCC(c1nnnn1Cc1ccccc1)N(Cc1ccco1)Cc1cc2cc(OC)ccc2[nH]c1=O (stereo not drawn)	0%	-3	-6%	-11	-9%	?
OC1CC(c2ccco2)NC2(CCCCC2)C1 (stereo not drawn)	-1%	0	-12%	-8	?	15%
COc1ccc2oc(C(=O)N3CCc4ccccc43)c(C)c2c1	-2%	5	-1%	-10	-11%	18%
COCCNC(=O)C1(C)CCCN(C(=O)c2cc(OC)c(OC)c(OC)c2)C1 (stereo not drawn)	nt	nt	4%	nt	nt	nt
COc1ccc(-c2ccc(N(C)C)cc2)cc1[C@H]1[C@@H]2C=CCC[C@@]2(C)C(=O)N1Cc1ccccc1	-4%	-3	?	-3	9.3µM*	9.3µM*
COc1cc(CCC(C)=O)ccc1OC(=O)c1c(F)cccc1Cl	-2%	39*	-7%	88*	445%	485%
Cc1ccccc1NC(=O)NCCCN1CCN(C)CC1	0%	7	-17%	3	?	8%
O=C1NC(Cc2ccc(O)cc2)c2nc3ccccc3c(=O)n2-c2cc(Cl)ccc21 (stereo not drawn)	-8%	nt	nt	nt	nt	nt
CC(C)Oc1ccc(CC2CCC(=O)N(C)C2=O)cc1 (stereo not drawn)	-24%	-3	7%	-11	?	-4%
COc1ccc2c(c1)-c1nc(/N=C/c3cccc(OC)c3O)sc1CC2	-48%	12	5%	34	21%	50%
COc1ccc(OC)c(NC(=O)c2nc(S(=O)(=O)Cc3ccccc3)ncc2Cl)c1	-9%	10	-15%	6	40%	23%
CCOCCCNC(=O)/C(C#N)=C/c1ccc(C)o1	-3%	9	-13%	28	0%	287%
CCCC(O)(c1ccc(CC)cc1)C(CN1CCOCC1)c1ccccc1 (stereo not drawn)	-2%	-6	-7%	-5	0%	0.93µM*
CC[C@@H]1[C@H]2CCCC(=O)N3CC[C@@H](C[C@H]1O)[C@@H]23	nt	nt	17%	nt	nt	nt
O=C(NCCc1c[nH]c2ccccc12)c1cc2sccc2n1Cc1ccccc1	-3%	-2	-19%	-4	0%	nt
Nc1ccc([As](=O)(O)O)cc1	-2%	-2	-5%	-3	8.3µM*	15µM*
Cc1nc2c(C#N)c(C)[nH]n2c(=O)c1Cc1ccccc1	10%	2	-4%	-18	19%	17%
CCC(=O)Nc1ccc(N2CCN(Cc3ccccc3F)CC2)cc1	3%	-3	-5%	-11	9.3µM*	?
O=C(CCCCCNC(=O)c1ccccc1)C[N+](=O)[O-]	1%	-2	-9%	-8	19%	30%
CCCCOc1ccc(-c2nnc(-c3ccncc3)o2)cc1	-2%	17*	-1%	56	28%	?
O=C(c1ccc2c(c1)N(Cc1ccc(F)cc1)CCS2)N1CCOCC1	0%	-2	13%	6	10µM*	0%
Cc1ccc(CN2C(=O)S/C(=C\c3ccccc3OCC(=O)O)C2=O)cc1	20%	-1	-2%	11	5.2µM*	5%
CNC[C@H](CC1CCCCC1)NC[C@H](CO)NCCc1cccc(C(F)(F)F)c1	-12%	-7	107%	-11	1.9µM*	?
SMILES	SARS PLP yeast	CHX counter	AMA1 RON2 block	Shiga toxin inh	Pf growth 96h	Pf growth 48h
CC[n+]1c(-c2ccccc2)csc1Nc1c(C)n(C)n(-c2ccccc2)c1=O	-15%	-1	15%	-10	11%	-9%
Cc1ccc(NC(=O)c2ccc3c(c2)OCO3)cc1S(=O)(=O)N1CCOCC1	0%	nt	-1%	nt	?	-8%
O=C(O)c1cccc(-n2c(O)c(C=C3N=c4ccccc4=N3)sc2=S)c1	0%	-2	76%	18	?	12µM*
COc1cc(C(=O)Nc2ccc3c(c2)CCCN3C(=O)c2ccco2)c([N+](=O)[O-])cc1OC	-6%	nt	-4%	nt	?	?
CC1=C2C(=O)C3C(CC=C4CC(O)CCC43C)C2CCC12OC1CC(C)CNC1C2C (stereo not drawn)	-3%	-1	8%	-7	?	13µM*
Cc1ccc(N=CN(C)C=Nc2ccc(C)cc2C)c(C)c1	nt	nt	nt	nt	-10%	-15%
COc1ccc(CN2CCN(c3ccc(F)cc3)CC2)c(OC)c1OC	15%	-2	-10%	-7	23%	-5%
O=C(/C=C/c1ccco1)Nc1ccc(N2CCCC2)cc1	-19%	68*	-10%	66*	3%	2%
Cc1ccccc1-c1csc(C(O)c2ccc(F)c(F)c2)n1 (stereo not drawn)	nt	nt	19%	nt	nt	nt
O=C(Nc1ccc(O)c(-c2nc3ccccc3s2)c1)C1=COCCO1	2%	-2	14%	1	57%	34%
COC(=O)c1c(NC(=O)c2c(-c3ccccc3Cl)noc2C)sc2c1CCC2	1%	-1	-18%	-19	2.1µM*	nt
COc1cc(C(=O)OCC(=O)NC2CCCCCC2)ccc1OCC(C)C	-1%	nt	5%	nt	4%	-19%
O=C(NCC1([N+](=O)[O-])CN(C(=O)c2ccccc2)CN(C(=O)c2ccccc2)C1)c1ccccc1	0%	-1	20%	26	-22%	-14%
Fc1ccc(-c2csc3ncnc(N4CCN(c5ccccc5)CC4)c23)cc1	-5%	-4	-8%	-8	5.9µM*	12µM*
CCCc1c(NC(=O)Nc2ccc(Cl)cc2Cl)cnn1-c1ccccc1	-1%	-3	0%	14	?	-3%
O=C(O)CCC(=O)Nc1ccc(-c2nc3ccc(C(=O)c4ccccc4)cc3[nH]2)cc1	2%	21*	-6%	nt	?	67%
COc1ccc(C)cc1NC(=O)N1CCCc2ccccc21	-2%	23*	-26%	75*	31%	-14%
Cc1ccsc1/C=N/NC(=O)c1cccs1	-22%	33*	2%	77*	40%	103%
CN(CC(=O)Nc1ccc(F)cc1)C(=O)COC(=O)c1cc(Br)c(Br)s1	nt	nt	-1%	nt	nt	nt
